# Assay results as given in the supplement of paper PMC12282887.
# ± gives the standard deviation of the averaged measurements.
# Test system: E. coli BW25113 marRABp lux reporter
# Test: promoter activity interaction Z-score (Lux/OD deviation from empty-vector control); higher = stronger promoter induction by the compound
# Protocol: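 E. coli BW25113 (wild type or ΔmarA/ΔsoxS/Δrob) carrying pTU175 luxCDABE promoter reporters was grown in LB in 384-well plates at 37°C with each of 94 compounds at 4 two-fold concentrations, in biological duplicates. Luminescence and OD600 were read every 30 min for 12 h and integrated as AUC over 8 h (0-8 h WT, 1-9 h mutants). Lux AUC was divided by OD AUC; the interaction score is the residual of a Huber robust fit of each promoter against the empty-vector control, then Z-transformed per promoter.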
Compound,"promoter activity interaction Z-score (0.038 µg/ml, genetic background: wild type)","promoter activity interaction Z-score (0.038 µg/ml, genetic background: ΔmarA)","promoter activity interaction Z-score (0.038 µg/ml, genetic background: Δrob)","promoter activity interaction Z-score (0.038 µg/ml, genetic background: ΔsoxS)","promoter activity interaction Z-score (0.076 µg/ml, genetic background: wild type)","promoter activity interaction Z-score (0.076 µg/ml, genetic background: ΔmarA)","promoter activity interaction Z-score (0.076 µg/ml, genetic background: Δrob)","promoter activity interaction Z-score (0.076 µg/ml, genetic background: ΔsoxS)","promoter activity interaction Z-score (0.15 µg/ml, genetic background: wild type)","promoter activity interaction Z-score (0.15 µg/ml, genetic background: ΔmarA)","promoter activity interaction Z-score (0.15 µg/ml, genetic background: Δrob)","promoter activity interaction Z-score (0.15 µg/ml, genetic background: ΔsoxS)","promoter activity interaction Z-score (0.3 µg/ml, genetic background: wild type)","promoter activity interaction Z-score (13.3 µg/ml, genetic background: wild type)","promoter activity interaction Z-score (13.3 µg/ml, genetic background: ΔmarA)","promoter activity interaction Z-score (13.3 µg/ml, genetic background: Δrob)","promoter activity interaction Z-score (13.3 µg/ml, genetic background: ΔsoxS)","promoter activity interaction Z-score (26.6 µg/ml, genetic background: wild type)","promoter activity interaction Z-score (26.6 µg/ml, genetic background: ΔmarA)","promoter activity interaction Z-score (26.6 µg/ml, genetic background: Δrob)","promoter activity interaction Z-score (26.6 µg/ml, genetic background: ΔsoxS)","promoter activity interaction Z-score (53.2 µg/ml, genetic background: wild type)","promoter activity interaction Z-score (53.2 µg/ml, genetic background: ΔmarA)","promoter activity interaction Z-score (53.2 µg/ml, genetic background: Δrob)","promoter activity interaction Z-score (53.2 µg/ml, genetic background: ΔsoxS)","promoter activity interaction Z-score (106.3 µg/ml, genetic background: wild type)","promoter activity interaction Z-score (106.3 µg/ml, genetic background: ΔmarA)","promoter activity interaction Z-score (106.3 µg/ml, genetic background: Δrob)","promoter activity interaction Z-score (106.3 µg/ml, genetic background: ΔsoxS)"
Cc1c(N)nc([C@H](CC(N)=O)NC[C@H](N)C(N)=O)nc1C(=O)N[C@H](C(=O)N[C@H](C)[C@@H](O)[C@H](C)C(=O)N[C@H](C(=O)NCCc1nc(-c2nc(C(=O)NCCC[S+](C)C)cs2)cs1)[C@@H](C)O)[C@@H](OC1OC(CO)C(O)C(O)C1OC1OC(CO)C(O)C(OC(N)=O)C1O)c1cnc[nH]1 (some centres undefined) [Bleomycin],-0.417 ± 0.23,-0.0394 ± 0.031,-0.132 ± 0.16,0.0622 ± 0.095,0.0986 ± 0.2,0.278 ± 0.39,0.331 ± 0.28,0.321 ± 0.053,0.24 ± 0.21,0.245 ± 0.13,0.652 ± 0.46,0.457 ± 0.048,2.68 ± 0.29,–,–,–,–,–,–,–,–,–,–,–,–,–,–,–,–
NCCc1c[nH]c2ccc(O)cc12 [Serotonine],–,–,–,–,–,–,–,–,–,–,–,–,–,-0.413 ± 0.011,-0.686 ± 0.15,-0.419 ± 0.028,-0.41 ± 0.18,-0.214 ± 0.13,-0.554 ± 0.18,-0.414 ± 0.15,-0.421 ± 0.26,-0.616 ± 0.21,-0.71 ± 0.041,-0.479 ± 0.089,-0.523 ± 0.25,-0.518 ± 0.15,-0.531 ± 0.2,-0.324 ± 0.025,-0.498 ± 0.093
